Records with an inconclusive call do not appear. Activity calls are given as the source filed them. Calls follow the shape of the dose curve; as a rule, active = well fitted inhibition curve with a large enough effect; inconclusive = small, poorly fitted or top-dose-only effect; inactive = flat fitted curve, though single readings scatter.
Target: Calcium and integrin-binding protein 1 (Homo sapiens) (UniProt Q99828)
Experiment: Primary qHTS for Identification of Calcium Integrin Binding Protein 1 (CIB1) Competitor (AID 1508620);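 also: GST tagged CIB1 binding a fluorescein labelled alphaIIb integrin peptide tracer; top concentration of the series differs between compounds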
Details: CIB1-GST / FITC-alphaIIb peptide fluorescence polarization; series mostly up to 114 µM; activity change, negative = inhibition: at the top concentration
How it was run: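 CIB1-GST (1 uM final) and compound incubated 15 min at room temperature before adding FITC-alphaIIb peptide tracer (100 nM final). Competition for binding read by fluorescence polarization (ex 480, em 540) after another 15 min at room temperature.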
% is scaled to controls: 0 for no effect and ±100 for the full control effect.

Sequence of Calcium and integrin-binding protein 1 (Homo sapiens) (Q99828 whole entry, looked up): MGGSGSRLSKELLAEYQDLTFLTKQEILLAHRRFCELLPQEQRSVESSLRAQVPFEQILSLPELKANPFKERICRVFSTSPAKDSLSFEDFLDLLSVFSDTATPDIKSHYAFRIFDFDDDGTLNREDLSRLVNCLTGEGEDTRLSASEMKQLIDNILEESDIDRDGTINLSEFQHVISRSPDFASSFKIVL

| Structure (SMILES) | activity change, negative = inhibition |
| --- | --- |
| Cc1ccc(-c2ccc(=O)n(CC(=O)NCCc3cnc[nH]3)n2)cc1 | 4.8% (inactive) |
| c1csc(CNc2ncnc3ccc(-c4ccc5c(c4)OCCO5)cc23)c1 | -1.59% (inactive) |
| COc1cc(F)c(S(=O)(=O)N2CCN(S(=O)(=O)c3cccc(NC(C)=O)c3)CC2)c(F)c1 | -4.54% (inactive) |
| O=C(O)Cc1cc(F)c(S(=O)(=O)N2CCN(S(=O)(=O)c3ccc4c(c3)OCCO4)CC2)cc1F | -7.57% (inactive) |
| O=C(NCc1ccccc1)Nc1ncnc2c1C(c1ccccc1)c1c(ccc3ccccc13)O2 (stereo unspecified) | 5.23% (inactive) |
| O=S(=O)(c1ccc2c(c1)OCCO2)N1CCN(S(=O)(=O)c2ccc(Br)cc2F)CC1 | -1.54% (inactive) |
| O=C(Nc1nnc(-c2ccncc2)s1)Oc1ccc2ccccc2c1 | 0.0482% (inactive) |
| CC(=O)Nc1sc2c(c1-c1ccc(Cl)cc1)CCNC2 | 5.04% (inactive) |
| COc1cccc(C2=Nn3c(nnc3-c3ccccc3OC)SC2)c1 | 2.7% (inactive) |
| O=C1CCCC2=C1C1(CCSC1)N=C(Nc1nc3ccccc3o1)N2 (stereo unspecified) | -24.2% (inactive) |
| O=S1(=O)N=C(Oc2ccc(Br)cc2)c2ccccc21 | -2.85% (inactive) |
| Cc1cc(-c2nc(Nc3ccc(F)c(F)c3)c3ccccc3n2)cc(C)n1 | 6.53% (inactive) |
| O=C(NCc1ccc(F)cc1)n1c(-c2ccccc2)c(P(=S)(c2ccccc2)c2ccccc2)c2ccccc21 | -1.56% (inactive) |
| C#CCOc1cc(C2=Nn3c(nnc3-c3cccc(OCC(C)=O)c3)SC2)ccc1OC | -2.43% (inactive) |
| COc1ccc2ncnc(NCc3cccs3)c2c1-c1ccc2c(c1)OCO2 | -4.45% (inactive) |
| Cc1sc(NC(=O)Cc2ccc3c(c2)OCO3)nc1-c1ccc2c(c1)CCN2 | 4.34% (inactive) |

Reference: PubChem BioAssay (NCATS)
